# Screening results deposited in PubChem by The Scripps Research Institute Molecular Screening Center.
# Rows were chosen to be rich in hits. Some 3.5% of all compounds tested hit in one or more screens of this group.
# FBW7 activator = activators of human E3 ligase FBW7; hit rate 0.13% among 650,000; normalized activity (activation), % at 26.1 µM; Q969H0; AlphaScreen FBW7–phospho-cyclin E peptide binding, activator screen; in the data active means normalized activity above about 1.9%;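 further: purified mutant Fbw7 with reduced substrate affinity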
# MITF primary = inhibitors of human MITF; O75030; AlphaScreen MITF homodimerization, bead proximity signal; inhibition, % at 2.6 µM; hit rate 0.91% among 650,000; in the data active means inhibition above about 50%
# GPR151 ag = human GPR151 activation. Q8TDV0. AID 1508602. hit rate 1% among 650,000. activation, % at 11.2 µM. PathHunter beta-arrestin GPR151 cells, luminescence; in the data active means activation above about 4.9%
# Target sequence (Q8TDV0 whole entry, looked up): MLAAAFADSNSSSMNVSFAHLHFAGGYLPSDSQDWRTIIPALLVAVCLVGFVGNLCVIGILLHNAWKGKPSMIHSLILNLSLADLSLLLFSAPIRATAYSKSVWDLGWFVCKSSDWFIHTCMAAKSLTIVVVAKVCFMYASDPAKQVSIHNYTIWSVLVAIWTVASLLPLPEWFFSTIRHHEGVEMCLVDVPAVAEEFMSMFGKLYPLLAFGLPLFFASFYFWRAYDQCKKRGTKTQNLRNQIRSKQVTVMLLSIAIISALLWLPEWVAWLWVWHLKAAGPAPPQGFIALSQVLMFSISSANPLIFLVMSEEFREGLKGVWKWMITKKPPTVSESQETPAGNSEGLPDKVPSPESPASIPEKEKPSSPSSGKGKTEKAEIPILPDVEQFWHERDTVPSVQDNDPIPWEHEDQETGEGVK
# TEAD-YAP block = TEAD-YAP interaction inhibition; AID 1259422; hit rate 1.4% among 640,000; HEK-TIYL cells, TEAD-Gal4/YAP UAS-luciferase luminescence; inhibition, % at 9.12 µM; in the data active means inhibition above about 32%
# A number is an active result; n = inactive.
SMILES,FBW7 activator,MITF primary,GPR151 ag,TEAD-YAP block
Cc1ccc(-n2ncc3c(N4CCOCC4)ncnc32)c(C)c1,n,n,n,58.2
CCCCOc1ccc(N2C(N)=NC(N)=NC2(C)C)cc1,n,n,n,37
CCCc1cc(C(=O)OC)c(NC(=O)/C=C/C(=O)O)s1,n,n,n,37
CCc1nnc(NC(=O)c2ccc(OC)cc2)s1,n,n,n,40.5
CSc1nc(N)c2c(n1)NC1=C(C(=O)CC(C)(C)C1)C2c1cccs1 (stereo unspecified),n,n,n,48.7
O=[N+]([O-])c1cccc(CN2CCCC(O)C2)c1 (stereo unspecified),n,n,n,n
COc1ccc(CCNc2nc(-c3ccc(N4CCOCC4)nc3)nc3c2ncn3-c2ccsc2)cc1,n,n,n,n
CCCc1ccc(C(=O)Nc2nc3ccccc3s2)cc1,n,n,n,38
CCCN(CCC)C1=CC(=O)C(C)=C(C)C1=O,n,n,n,n
COc1ccc(/C=N/Nc2nc(N3CCCC3)nc(N3CCOCC3)n2)c(OC)c1OC,n,n,n,n
NC(=O)c1ccccc1NC(=O)c1ncoc1-c1ccccc1C(F)(F)F,n,n,n,49
NC(C(=O)N1CCC(Nc2ccc3[nH]ncc3c2)CC1)c1ccc(-c2ccccc2)cc1 (stereo unspecified),n,n,n,37.8
COc1cc(CN2CCCCCC2)c([N+](=O)[O-])cc1OC,n,n,n,n
COc1ccc(C(=O)Nn2c(SCC(=O)c3ccc(F)cc3)nc3ccccc3c2=O)cc1,n,n,n,46
CN(C)CCNc1nc2ccccc2n2c1nc1ccccc12,n,n,n,65
CCOC(=O)c1ccc(-n2sc3c(c2=S)-c2cc(C)ccc2NC3(C)C)cc1,n,76,n,n
COCCCNC(=O)c1ccc2c(c1)N=C(C)c1c(C)ccc(C)c1S2,n,n,n,56
Cc1cccc(Oc2nc3ccccn3c(=O)c2/C=C(\C#N)C(=O)N2CCOCC2)c1C,n,n,n,42
O=C(Nc1cccc(OC(=O)c2cc(S(=O)(=O)N3CCCCCC3)ccc2Cl)c1)c1ccccc1,n,n,n,n
C#CCOc1ccc(/C=C2/C(=O)ON=C2C)cc1,n,58,n,n
Cc1ccc(-c2[nH]nc3c2C(c2cccc(OC(=O)c4cccs4)c2)C(C#N)=C(N)O3)cc1 (stereo unspecified),n,n,n,n
COc1ccc(OCC(=O)Nc2ccc(-c3nc4cc(C(C)C)ccc4o3)cc2)cc1,n,n,n,48
CCCCN1C(=O)C(=O)c2cc(Br)ccc21,n,n,n,41
Cc1ccc(NC(c2cccc(Cl)c2)c2nnnn2C(C(Oc2ccc(Cl)cc2)n2cncn2)C(C)(C)C)cc1 (stereo unspecified),n,n,n,n
Cc1ccc(S(=O)(=O)NCc2ccc(Cl)cc2)s1,n,n,n,n
SMILES,FBW7 activator,MITF primary,GPR151 ag,TEAD-YAP block
O=C(NCC1CCC2(CCN(Cc3cc4ccccc4s3)CC2)O1)c1cccnc1 (stereo unspecified),n,n,n,n
Cc1cc(Cl)c(S(=O)(=O)N2CCSCC2)cc1OCC(=O)NC1CCCCC1,n,n,n,38.5
c1ccc(-c2cc(N3CCCCC3)nc(-c3cccnc3)n2)nc1,n,n,n,n
Cn1c(Nc2nc(Nc3ccc4c(c3)OCO4)c3[nH]cnc3n2)nc2ccccc21,14,n,n,n
COc1ccc(C(=O)NNC(=O)c2ccccn2)cc1,n,n,n,94
C=CCSc1nnc2c(n1)OC(c1cccc(OC(C)=O)c1)N(C(C)=O)c1ccccc1-2 (stereo unspecified),n,n,n,n
COc1ccc(Cn2c(SCC#N)nc3c(sc4ccccc43)c2=O)cc1,n,n,n,n
COc1ccc(CCNc2nc(NC3CCC(O)CC3)nc3c2ncn3-c2ccsc2)cc1 (stereo unspecified),n,n,n,48
CCOc1ccccc1CN1CCN(Cc2ccc3ccccc3n2)CC1CCO (stereo unspecified),n,n,n,n
CC(=O)N1CCc2c(sc(NC(=O)/C=C/c3cccs3)c2C(N)=O)C1,n,n,n,40.8
O=C(NC1CC1)c1ccc(-c2nc(NCCO)c3ncn(-c4ccccc4)c3n2)cc1,n,n,n,68
Cn1c(C(=O)O)c(CC(=O)Nc2ccc3c(c2)OCCO3)c2ccccc21,n,n,n,35
O=[N+]([O-])c1cc(S(=O)(=O)N2CCOCC2)ccc1Sc1nc2ccccc2s1,n,n,n,n
O=C(Nc1ccccc1Br)C1CCN(c2ncccn2)CC1,n,n,n,n
Cc1ccc(CCC(=O)Nc2ccc(Cl)cn2)o1,n,n,n,41
CCc1ccc(/C=N\NC(=O)C2CC(=O)N(c3ccc(OC)cc3)C2)cc1 (stereo unspecified),n,n,n,47
COc1ccccc1-c1cc(C(=O)Nc2cc(C)nn2-c2ccccc2)no1,n,n,n,34
O=[N+]([O-])c1ccccc1S(=O)(=O)Nc1nc(-c2ccccc2)cs1,n,n,n,n
C/C(=N\Nc1ccccn1)c1ccc(-n2ccnc2)cc1,n,n,n,n
CCc1ccccc1NC(=O)CN(C)C(=O)CCl,n,n,n,78.9
O=C(CSc1nc2[nH]ncc2c(=O)n1-c1ccc(Cl)cc1)NCc1cccs1,n,n,n,n
CCCCC(=O)N/N=C(\C)CC(=O)Nc1cccc(OC)c1,n,n,n,44
CC(=O)NCC(=O)OCC(=O)c1ccccc1,n,n,n,n
CC(=O)c1c(C)[nH]c(C(=O)OCC(=O)Nc2nc(-c3ccc(C)cc3)cs2)c1C,n,n,n,37
Cc1nn(CC(=O)N2CCCCC2)c(=O)c2cccn12,n,n,n,n
SMILES,FBW7 activator,MITF primary,GPR151 ag,TEAD-YAP block
COCC(C)NC(=O)c1cc(-c2cccs2)on1 (stereo unspecified),n,n,n,n
COc1ccc(C(=O)Nc2ccccc2)cc1S(=O)(=O)N1CCCc2ccccc21,n,n,n,n
O=[N+]([O-])c1ccc(S(=O)(=O)Nc2cccc3cc4ccccc4nc23)cc1,n,n,n,80
Cc1ccc(-c2cc3ncc(C#N)c(-c4cccc(C)c4)n3n2)cc1,n,n,n,n
COc1cc(C(=O)/C=C/c2ccc(F)cc2)ccc1O,n,n,n,66
C=C1C(c2ccc(C)cc2)=CCc2cc(C)cc(C)c21,n,n,n,54
O=C(CCc1nnc(CCCc2ccccc2)o1)N1CCN(C2CCCCC2)CC1,n,n,n,n
Cc1ccsc1C(=O)Nc1nc2ccc(S(C)(=O)=O)cc2s1,n,n,n,62
COc1ccc(OC)c(CN2CCN(Cc3ccc(OC)cc3OC)CC2)c1,n,n,n,n
O=C1CCCN1CCCNc1nc(Nc2cnccn2)nc2c1ncn2-c1ccccc1,n,n,n,46
NNC(=O)/C(=C\c1ccco1)NC(=O)c1ccccc1,n,n,n,35
CC(C)C(=O)Nc1ccc(NC(=O)c2ccco2)nc1,n,n,n,74
COc1cccc(C(=O)COC(=O)c2ccc3c(c2)C(=O)N(c2ccccc2OC)C3=O)c1,n,n,n,n
